Sampled rows, rich in hits. Any-hit rate of the full collection: about 27%.
CYP2C19 act – human CYP2C19 activators, primary screen, biochemical, luminescence. Cytochrome P450 2C19 (Homo sapiens), P33261. recombinant CYP2C19, luciferin-H EGE luminescence; stronger effect = higher value; 0 = fully inhibited enzyme, 1 = untreated enzyme. activation factor at 5 µM. 96,000 tested, under 10 active. AID 1025, 2008;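 active = activation factor of at least 2 at 5 µM in the primary screen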;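 also: 0 = wells with 2.5 mM tranylcypromine and 1 = vehicle-only wells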
CYP2C9 inhib – blockers of cytochrome P450 2C9 activity – biochemical, luminescence, ADME assay, primary screen | inhibition, % at 5 µM | CYP2C9 Supersomes, luciferin-H conversion | 96,000 compounds, 20% hits | P11712;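 active = blocking of liver enzyme CYP2C9 beyond about 50% at 5 µM, limit read from the data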
Target sequence (P11712 whole entry, looked up): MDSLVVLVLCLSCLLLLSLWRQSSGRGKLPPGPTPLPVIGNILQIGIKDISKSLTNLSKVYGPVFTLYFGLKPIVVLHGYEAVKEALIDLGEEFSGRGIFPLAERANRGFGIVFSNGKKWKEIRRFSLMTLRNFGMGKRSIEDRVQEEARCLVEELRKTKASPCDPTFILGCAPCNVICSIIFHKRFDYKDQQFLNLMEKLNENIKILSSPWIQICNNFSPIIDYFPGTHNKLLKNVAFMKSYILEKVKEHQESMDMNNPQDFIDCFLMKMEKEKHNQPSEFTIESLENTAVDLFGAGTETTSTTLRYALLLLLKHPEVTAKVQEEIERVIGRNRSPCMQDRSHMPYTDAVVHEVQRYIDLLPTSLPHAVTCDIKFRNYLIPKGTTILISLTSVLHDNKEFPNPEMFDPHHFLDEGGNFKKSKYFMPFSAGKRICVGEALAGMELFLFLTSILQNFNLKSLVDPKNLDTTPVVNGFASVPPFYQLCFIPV
sEH inh – soluble epoxide hydrolase inhibitors, primary screen, biochemical, human sEH; Bifunctional epoxide hydrolase 2 (Homo sapiens), P34913; recombinant human sEH enzymatic activity assay; inhibition, % at 2 µM; 91,000 compounds, 0.34% hits; AID 707, 2007; in the data active = inhibition above about 80%
CYP2C19 inh – blockers of cytochrome P450 2C19 activity – biochemical, luminescence, ADME assay, primary screen; P33261; CYP2C19 Supersomes, luciferin-H EGE luminescence, 30 min; inhibition, % at 5 µM; 96,000 compounds, 21% hits;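 active = CYP2C19 inhibition above a set limit at 5 µM in the primary screen, cut at about 50% in these data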;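 also: plate controls were negative control wells for no effect and 2.5 mM tranylcypromine positive control for full effect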
CYP2C9 act – human CYP2C9 activators, primary screen, biochemical, luminescence. recombinant CYP2C9, luciferin-H conversion; stronger effect = higher value; factor 1 = untreated enzyme, 0 = blocked. Cytochrome P450 2C9 (Homo sapiens), P11712. activation factor at 5 µM. 96,000 compounds, 1.4% hits;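 active = activation factor of 2 or more for CYP2C9 at a 5 µM dose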;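 also: 0 = sulfaphenazole-blocked wells and 1 = vehicle-only wells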
sEH act – soluble epoxide hydrolase activators, primary screen, biochemical, human sEH. Bifunctional epoxide hydrolase 2 (Homo sapiens), P34913. purified human sEH enzymatic activity, activator screen. activation, % at 2 µM. 91,000 compounds, 0.04% hits. AID 717, 2007; in the data active = activation above about 37%
Numbers without * were called inactive; · = no result given.

SMILES	CYP2C19 act	CYP2C9 inhib	sEH inh	CYP2C19 inh	CYP2C9 act	sEH act
CC1(C)Nc2ccccc2N(CCC(=O)N2CCOCC2)C1=O	1	14	6	3	0.9	-7
CCn1c(NC(=O)c2ccco2)c(-c2ccccc2Cl)c(=O)c2ccccc21	1	6	6	-1	0.9	-6
Cc1ccc(S(=O)(=O)/N=C2/NC(=O)/C(=C/c3cccnc3)S2)cc1	0.3	98*	-1	68*	0	2
COc1ccc(S(=O)(=O)n2ccnc2)c2cccnc12	0.4	53*	-13	56*	0.5	9
C=CCN=C(NC#N)SCC(=O)NCc1ccccc1	0.5	17	4	51*	0.8	-6
O=C(Nc1ccccc1C(=O)N1CCCC1)c1ccccc1	·	·	0	·	·	0
O=C(CN1CCOCC1)Nc1ccccc1Cl	0.8	1	-14	19	1	13
O=S(=O)(c1ccc(OCC(O)CN2CCN(c3ccccc3)CC2)cc1)N1CCOCC1 (configuration not stated)	0.4	34	-7	64*	0.7	10
COC(=O)c1ccc(CSc2nc3ccccc3c(=O)n2-c2ccc(OC)c(OC)c2)o1	0.1	96*	-5	94*	0	4
CCN(CC)C(=O)C1CCCN(C(=O)Nc2ccc3nsnc3c2)C1 (configuration not stated)	0.4	25	40	59*	0.8	-38
COc1ccc(S(=O)(=O)N2CCCC(C(=O)O)C2)cc1Cl (configuration not stated)	1	-7	6	0	1.1	-4
CCc1nnc(NC(=O)CSc2nnc3scc(-c4ccc(C)cc4)n23)s1	·	·	-5	·	·	7
O=C(COC(=O)CNS(=O)(=O)c1ccccc1)Nc1ccc(Cl)cn1	1	-2	0	4	1	0
CC1(C)CCCN(C(=O)c2coc(=O)c(Br)c2)C1	0.9	13	-17	12	0.9	19
COc1ccc(COc2ccsc2C(=O)Nc2ccc(Cl)cc2)cc1	0.9	59*	3	10	0.4	-1
CCOc1ccc2nc(SCC(=O)Nc3ncccn3)[nH]c2c1	1	4	-11	0	1	9
O=C(N=NC(=O)c1ccc2c(O)n(C3CCCCC3)c(O)c2c1)c1cccnc1	0.8	22	-16	24	0.8	14
Cc1ccc(-c2noc(=O)n2CC(=O)Nc2ccc(S(=O)(=O)NC3CC3)cc2)cc1	0.6	93*	-15	45	0.1	9
COc1cccc(NC(=O)CN2CCN(S(=O)(=O)c3ccc(C(C)C)cc3)CC2)c1	0.1	31	-2	87*	0.7	5
COC(=O)c1[nH]c2cccc(OC)c2c1NC(=O)CCN1CCN(c2cccc(Cl)c2)CC1	0.9	9	-113	7	0.9	114*
Cc1onc(-c2ccccc2Cl)c1C(=O)N1CCN(C/C=C/c2ccccc2)CC1	0.9	-3	·	5	1	·
CC(=O)Nc1sc(C)c(C)c1CN1CCN(S(=O)(=O)c2ccccc2)CC1	0.9	6	·	9	0.9	·
O=C(Cc1csc(Nc2nc(=S)[nH]c3ccccc23)n1)NCc1ccc(Cl)cc1	0.4	83*	7	56*	0.2	-10
CCOc1ccc(N=Nc2c(=O)[nH]n3c(=O)cc(C)[nH]c23)cc1	0.4	31	3	63*	0.7	-3
CCCCNC(=O)C(CC)Sc1nc2sc(C(=O)OC)c(C)c2c(=O)n1N (configuration not stated)	·	·	5	·	·	-8
SMILES	CYP2C19 act	CYP2C9 inhib	sEH inh	CYP2C19 inh	CYP2C9 act	sEH act
CCC(=O)c1ccc(OCCn2cncn2)cc1	0.5	67*	0	52*	0.3	2
COc1ccccc1CNC(=O)C1CCC(CNc2c(N3CCOCC3)c(=O)c2=O)CC1 (configuration not stated)	1	8	10	-3	0.9	-10
CCn1c(NC(=O)c2cccs2)c(-c2cccs2)c(=O)c2ccccc21	0.9	93*	-1	10	0.1	-1
CN(C)c1ccnc(Oc2ccccc2)c1C#N	0.7	39	-27	29	0.6	26
CCCCN(C(=O)NC(=O)C1=C(N2CCOCC2)/C(=C/c2ccccc2)CC1)S(C)(=O)=O	0.2	78*	·	79*	0.2	·
CCOc1ccc2c(c1)-c1c(ssc1=S)C(C)(C)N2	0.3	72*	-17	72*	0.3	18
CC(=O)c1cccc(Nc2nc(=O)c3cccnc3s2)c1	0.3	78*	0	74*	0.2	0
Nc1c(C(=O)NCc2ccc3c(c2)OCO3)nnn1-c1ccc(OC(F)(F)F)cc1	0.9	22	10	6	0.8	-12
CCOc1ccc2nc(NC(NC(=O)CC)(C(=O)OC)C(F)(F)F)sc2c1 (configuration not stated)	0.3	44	·	70*	0.6	·
COc1cccc(Nc2nnc(SCC(=O)N(CC(C)C)CC(C)C)s2)c1	0.7	37	1	32	0.6	0
CCOC(=O)CSC1=C(C#N)C(c2sccc2C)C(C(C)=O)=C(C)N1 (configuration not stated)	0.3	73*	10	65*	0.3	-7
Cc1[nH]c(=O)cc2ccccc12	1	-12	-1	5	1.1	4
COc1ccc(-c2nnc(SCC(=O)N3CCCCC3)o2)c(OC)c1	1	-23	·	-3	1.2	·
COC(=O)c1ccc2c(=O)n(C3CCCCC3)c(SCC#N)nc2c1	1.1	-9	-21	-6	1.1	21
CN(c1ccc(C(=O)N2CCN(c3ccc(F)cc3)CC2)cc1)S(C)(=O)=O	0.9	46	-4	10	0.5	4
O=C(Cc1ccccc1)NCC1COc2ccccc2O1 (configuration not stated)	·	·	12	·	·	-12
N#CCCNc1ccc(OCCC#N)cc1	1.1	39	·	-7	0.6	·
COC(=O)c1ccccc1NC(=O)CSc1nnc(Cc2ccc(Cl)cc2)o1	0.1	82*	4	91*	0.2	-1
CCOc1ccc2nc(NC(=O)c3ccoc3C)sc2c1	0	85*	2	100*	0.2	-2
COc1ccc(-n2ccnc2SCC(=O)Nc2ccccc2)cc1	0.4	60*	·	60*	0.4	·

Screening data deposited in PubChem BioAssay by several laboratories.
